Test results reported in PubChem BioAssay (NCI).
This is part of a sample that, as a whole, favours compounds with a hit. Of some 83,000 tested, about 20% had one in any assay.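 In brief: 96-well plates, 48 h treatment, single concentration, percent growth endpoint.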 Unmarked numbers belong to inactive results. Active and inactive are the calls of the source. The calls were made as follows: active = growth percent below 10; inactive = the rest.

How the values were obtained:
Test in all cases: NCI-60 one-dose screen, 48 h (100 = growth as untreated, 0 = no growth, -100 = all killed)
Conditions in all cases: 10 µM unless noted
[1] = tested on: T-47D breast
[2] = tested on: BT-549 breast
[3] = tested on: MDA-MB-435 melanoma
[4] = tested on: SW-620 colon
[5] = tested on: MCF7 breast
[6] = tested on: HCT-116 colon
[7] = tested on: HCC-2998 colon
[8] = tested on: KM12 colon

Structure (SMILES)	growth [1]	growth [2]	growth [3]	growth [4]	growth [5]	growth [6]	growth [7]	growth [8]
CCC(C)C1NC(=O)C(CCNCS(=O)(=O)O)NC(=O)C(NC(=O)C(CCNCS(=O)(=O)O)NC(=O)C(NC(=O)C(CCNCS(=O)(=O)O)NC(=O)CCCCC(C)C)C(C)O)CCNC(=O)C(C(C)O)NC(=O)C(CCNCS(=O)(=O)O)NC(=O)C(CCNCS(=O)(=O)O)NC(=O)C(C(C)CC)NC1=O (configuration not stated)	49.2%	66.3%	-56.2% (active)	34.8%	18.7%	31.7%	65.1%	–
O=C(Oc1cccc2ccccc12)c1ccccc1C(=O)c1ccccc1	87.4%	99.7%	73.5%	99.4%	109%	82%	103%	92.2%
CCCc1n(Cc2ccc3ccccc3c2)cc[n+]1Cc1ccc2ccccc2c1	-3.21% (active)	-32.2% (active)	-50.8% (active)	8.13% (active)	-16.7% (active)	1.39% (active)	-22.9% (active)	-63.7% (active)
COc1ccc(C(=O)COc2cccc(/C=C3\CSc4ccc(Cl)cc4C3=O)c2)cc1	70.4%	42.5%	93.2%	-65.9% (active)	-11.8% (active)	53.9%	95.2%	–
COC(=O)C1=CCC(n2cnc3c(N)ncnc32)O1 (configuration not stated)	102%	114%	102%	106%	120%	98.6%	106%	100%
CCCCCc1c(C)[nH]c(/C=C2\N=C(c3ccc[nH]3)C=C2OCc2ccccc2)c1C	-77.7% [100 µM] (active)	-94.6% [100 µM] (active)	-93.9% [100 µM] (active)	-34.7% [100 µM] (active)	-73% [100 µM] (active)	-94.7% [100 µM] (active)	-87.8% [100 µM] (active)	-80.9% [100 µM] (active)
COC(=O)N/N=C/c1coc2ccc(Cl)cc2c1=O	83%	82.5%	103%	101%	88.9%	95.5%	101%	94%
CC[C@H]1CN2CCc3cc(OC)c(OC)cc3C2C[C@@H]1CC1NCCc2cc(OC)c(OC)cc21 (some centres not stated)	-15.1% (active)	-11% (active)	-71.2% (active)	-20.3% (active)	-2.18% (active)	-22.9% (active)	-47.8% (active)	-37.2% (active)
CSc1nc(N)c2c(n1)N(C)C=NS2(=O)=O	97.2%	100%	111%	102%	102%	102%	107%	117%
COc1cnc2c(c1)C(=O)c1c-2n(CCCNC(C)C)c(=O)c2cc(F)ccc12	-11.5% (active)	-17.9% (active)	-6.52% (active)	-8.49% (active)	-3% (active)	-76.5% (active)	-49.8% (active)	-17.7% (active)
COc1cc(C2=NN(C=O)C(c3cccc(Nc4ccnc5cc(Cl)ccc45)c3)C2)cc(OC)c1OC (configuration not stated)	63.2%	61.5%	84.5%	88.6%	68.8%	62.6%	107%	91%
COc1ccc(CCN2C(=O)CCC3=C2CCCC3=O)cc1OC	104%	104%	103%	107%	92.6%	100%	103%	–
Cn1c(N2N=C(c3ccc(Cl)cc3)CC2c2ccccc2)nc(-c2ccccc2)c(C#N)c1=O (configuration not stated)	64.4%	88.1%	83.6%	77.1%	62.1%	51%	82.3%	78.3%
O=C(Nc1nc2ccc(OC(F)(F)F)cc2s1)c1ccc(F)cc1	-10.8% (active)	39.2%	15.1%	13.3%	-0.0548% (active)	-28% (active)	3.77% (active)	2.23% (active)
C#C[C@]1(O)CCC2C3CCc4cc(O)ccc4C3CC[C@@]21C (some centres not stated)	50.3%	36.8%	-5.44% (active)	21.2%	34.1%	19%	61%	21.9%
COC(=O)C1(NC(=O)CNC(=O)OCc2ccccc2)CCCC1	113%	99.1%	106%	104%	93.9%	99.9%	108%	108%
COc1cc(/C=N/NC(=O)c2ccc(C(F)(F)F)nc2Nc2cc(Cl)ccc2C)cc(OC)c1OC	84.7%	99.6%	97.7%	97%	104%	99%	104%	108%
Cc1ccc(C2=NNC(c3sc(Cl)nc3Cl)C2)cc1 (configuration not stated)	56.1%	98%	104%	72.1%	65.9%	74.7%	92.8%	99.5%
CCOC(=O)c1sc(NC(=O)COc2cccc(/C=C3\Cc4ccc(Cl)cc4C3=O)c2)nc1C	98.8%	115%	103%	94.6%	54.3%	12.3%	-19.5% (active)	103%
CCOC(=O)C1=CCC(n2cc(C)c(=O)[nH]c2=O)O1 (configuration not stated)	99.1%	120%	113%	105%	119%	102%	110%	96%
Cc1nn(-c2nc3ccccc3s2)c(C)c1Oc1ccccc1O	87.1%	63%	72.4%	47.8%	81.7%	27.4%	250%	63.6%
CC1CC=CCC1C1OCC(C)(C)CO1 (configuration not stated)	75.3%	99.9%	105%	102%	101%	97.5%	113%	–
CC(=O)/C(=C/c1ccc(Cl)cc1)C(=O)c1ccccc1	83%	97.4%	61.4%	61.3%	53.1%	66%	99.2%	–
Nc1nc(Nc2ccccc2SSc2ccccc2Nc2nc(N)nc(-c3ccc(I)cc3)n2)nc(-c2ccc(I)cc2)n1	67.1%	70.8%	86.7%	94.3%	76%	50.1%	105%	37.2%
COc1ccc(OC)c2c1CCC1(C2)NC(=O)NC1=O (configuration not stated)	109%	114%	95.9%	103%	92.4%	107%	106%	–
O=C(Nc1ccccc1S)c1ccccc1	105%	99.9%	101%	98.5%	91.1%	96.2%	109%	104%
CCN1CC2=C(Nc3nc(SC)[nH]c(=O)c3C2c2cc(OC)c(OC)c(OC)c2)/C(=C/c2cc(OC)c(OC)c(OC)c2)C1 (configuration not stated)	97.5%	102%	93.5%	102%	86.2%	92.6%	102%	97.5%
COc1ccc(OC)c(CCn2cncc2-c2c[nH]c3cc(Br)ccc23)c1	6.48% (active)	14.1%	11.8%	33.7%	17.2%	23.6%	69.6%	41.7%
CCOC(=O)c1sc(NC(=O)COc2ccc(/C=C3\CCc4cc(OC)ccc4C3=O)cc2)nc1C	86.6%	51.8%	87.1%	99.5%	112%	105%	–	–
c1ccc(Nc2ccc(Nc3nc(-c4ccccc4)nc4ccccc34)cc2)cc1	47.9%	93.8%	87.5%	75.7%	80.6%	74.9%	89%	36.4%
